Test results: PubChem BioAssay (NCI)
This is part of a sample that, as a whole, favours compounds with a hit. Of some 83,000 tested, about 20% had one in any assay.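 Plates (96-well) were seeded with cells, treated with compound at one concentration, and incubated for 48 hours before percent growth was determined.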 Values without a mark were called inactive. Calls of active or inactive are those of the source. How the source made its calls: active means growth percent below 10; inactive means the rest.

Assays:
Assay in all cases: NCI-60 one-dose screen, 48 h (100 = growth as untreated, 0 = no growth, -100 = all killed)
Conditions in all cases: 10 µM unless noted
SK-MEL-2 melanoma = test system: SK-MEL-2 melanoma
EKVX NSCLC = test system: EKVX NSCLC
SN12C renal = test system: SN12C renal
UO-31 renal = test system: UO-31 renal
TK-10 renal = test system: TK-10 renal
ACHN renal = test system: ACHN renal
CAKI-1 renal = test system: CAKI-1 renal
CCRF-CEM leukemia = test system: CCRF-CEM leukemia
MOLT-4 leukemia = test system: MOLT-4 leukemia
SR leukemia = test system: SR leukemia
RPMI-8226 leukemia = test system: RPMI-8226 leukemia
OVCAR-8 ovarian = test system: OVCAR-8 ovarian
OVCAR-5 ovarian = test system: OVCAR-5 ovarian
OVCAR-4 ovarian = test system: OVCAR-4 ovarian
SK-OV-3 ovarian = test system: SK-OV-3 ovarian
IGROV1 ovarian = test system: IGROV1 ovarian
HS 578T breast = test system: HS 578T breast
NCI/ADR-RES ovarian = test system: NCI/ADR-RES ovarian
A498 renal = test system: A498 renal
OVCAR-3 ovarian = test system: OVCAR-3 ovarian

Structure (SMILES)	growth (SK-MEL-2 melanoma)	growth (EKVX NSCLC)	growth (SN12C renal)	growth (UO-31 renal)	growth (TK-10 renal)	growth (ACHN renal)	growth (CAKI-1 renal)	growth (CCRF-CEM leukemia)	growth (MOLT-4 leukemia)	growth (SR leukemia)	growth (RPMI-8226 leukemia)	growth (OVCAR-8 ovarian)	growth (OVCAR-5 ovarian)	growth (OVCAR-4 ovarian)	growth (SK-OV-3 ovarian)	growth (IGROV1 ovarian)	growth (HS 578T breast)	growth (NCI/ADR-RES ovarian)	growth (A498 renal)	growth (OVCAR-3 ovarian)
N[C@H]1CN(C(=O)c2cc3cc(Br)c(F)c(F)c3[nH]2)C[C@@H]1O	102%	92.8%	95.7%	67.2%	107%	102%	79.4%	97.2%	98.1%	108%	98%	100%	94.3%	110%	100%	84.6%	98.9%	100%	–	–
Cc1ccc(NS(=O)(=O)c2cc(C)ccc2C)cc1	20.3%	55.4%	60.8%	65.5%	58.5%	70.7%	25.3%	–	–	–	13.6%	54.8%	82.8%	92.6%	56.3%	53.8%	–	2.96% (active)	38.7%	3.62% (active)
COc1ccc(-c2ccc(-c3ccc(C(=N)N)s3)s2)cc1Cl	96.2%	70.1%	-83.7% (active)	81.4%	-45.1% (active)	16.9%	68.3%	-31.2% (active)	-57.3% (active)	-16.5% (active)	-39.7% (active)	-23.3% (active)	68.4%	72.5%	–	5.34% (active)	87%	27.8%	–	-90.6% (active)
Cn1ccc(Nc2nccc(Oc3ccc(C(=O)Nc4cccc(F)c4)c(Cl)c3)n2)c1	58%	47.1%	73.4%	62.6%	54.4%	44.7%	69.6%	58.4%	83.3%	98.3%	107%	88.2%	87.9%	67%	15.9%	62.4%	96.9%	96.6%	–	55.6%
Clc1ccc(-c2nc3ccccc3s2)cc1Cl	94.8%	85.3%	92.3%	72.3%	81.5%	93.3%	83.9%	–	–	–	104%	98.9%	103%	81.3%	108%	75%	104%	98.1%	77%	92.7%
OCCCCCCNc1ncnc2cc(Cl)ccc12	100%	105%	99.9%	69.7%	94.1%	102%	90.3%	78.2%	84.5%	64.8%	83.6%	94.1%	119%	76.2%	81.3%	112%	105%	95.7%	–	92.4%
COc1cccc(/C=C2\Oc3cc(OCCCN4CCCC4)ccc3C2=O)c1OC	105%	93%	95.2%	79.3%	104%	102%	93.1%	85.1%	91.5%	70.8%	88.6%	94%	94.9%	99.9%	110%	96.1%	93.9%	97.3%	–	–
CCOC(=O)/C(C#N)=C1/C(=O)Nc2ccccc21	122%	117%	96.3%	71.1%	130%	102%	99.4%	67.1%	138%	149%	111%	108%	104%	114%	117%	109%	121%	112%	–	–
O=[N+]([O-])c1cccc(-c2nc3sccn3c2-c2ccnc(NCCCNS(=O)(=O)c3ccc(Cl)cc3)n2)c1	45.3%	50.9%	53.8%	22.2%	117%	47.8%	43.8%	16.7%	13.7%	60.7%	16.2%	20%	112%	17.5%	96.5%	–	81.2%	12.6%	–	44.5%
